This note sets out measurements from PubChem BioAssay (EPA / NIEHS).

Common to all, as to conditions: mRNA level, 48 h; actives raise or lower the signal
Read-out in assay [1]: Interleukin 6 Receptor (IL6R), IL6R (gene 3570)
In words: LTEA_HepaRG_IL6R: Life Technologies and Expression Analysis (LTEA) Assay for Interleukin 6 Receptor (IL6R) using HepaRG (AID 2283510). An outline of the steps:
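HepaRG, 48 h exposure, 8-pt half-log series, top 100 uM, 0.5% DMSO vehicle, duplicates. Read-out: TaqMan qRT-PCR of IL6R transcript, housekeeping-gene normalized. Gain or loss fitted relative to DMSO baseline.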

Read-out in assay [2]: Potassium channel subfamily K member 1 (KCNK1), KCNK1 (gene 3775)
The assay is described as follows: LTEA_HepaRG_KCNK1: Life Technologies and Expression Analysis (LTEA) Assay for Potassium channel subfamily K member 1 (KCNK1) using HepaRG (AID 2283511). In a few lines:
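HepaRG, 48 h exposure, 8-pt half-log series top 100 uM, 0.5% DMSO vehicle, duplicates. Readout: KCNK1 transcript by qRT-PCR (Fluidigm array), housekeeping-normalized; bidirectional curve fit relative to DMSO baseline.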

Read-out in assay [3]: Keratin 19 (KRT19), KRT19 (gene 3880)
The assay is described as follows: LTEA_HepaRG_KRT19: Life Technologies and Expression Analysis (LTEA) Assay for Keratin 19 (KRT19) using HepaRG (AID 2283512). An outline of the steps: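 KRT19 transcript levels, measured by Fluidigm qRT-PCR against three housekeeping genes, are fitted for gain or loss of signal relative to DMSO. Human HepaRG cells receive test chemicals (top 100 uM, half-log steps, 0.5% DMSO) for 48 hours.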

Read-out in assay [4]: JUN Transcription Factor, JUN (gene 3725)
In words: LTEA_HepaRG_JUN: Life Technologies and Expression Analysis (LTEA) Assay for JUN Transcription Factor using HepaRG (AID 2283513). An outline of the steps: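 HepaRG, 48 h exposure, 8-pt half-log series top 100 uM, 0.5% DMSO, duplicate. JUN mRNA by qRT-PCR (Fluidigm), housekeeping-normalized (ACTB/GAPDH/POLR2A); bidirectional curve fit vs DMSO baseline.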

Read-out in assay [5]: Lipase C (LIPC), LIPC (gene 3990)
In words: LTEA_HepaRG_LIPC: Life Technologies and Expression Analysis (LTEA) Assay for Lipase C (LIPC) using HepaRG (AID 2283514). An outline of the steps: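 HepaRG, 48 h exposure, 8-pt half-log series from 100 uM in 0.5% DMSO, duplicates. Readout: LIPC mRNA by Fluidigm qRT-PCR, housekeeping-normalized (ACTB/GAPDH/POLR2A). Gain or loss fitted bidirectionally against DMSO baseline.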

Read-out in assay [6]: Lipoprotein lipase (LPL), LPL (gene 4023)
In words: LTEA_HepaRG_LPL: Life Technologies and Expression Analysis (LTEA) Assay for Lipoprotein lipase (LPL) using HepaRG (AID 2283515). An outline of the steps: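 HepaRG, 48 h exposure, 8-pt half-log dilutions from 100 uM, 0.5% DMSO vehicle, duplicates; qRT-PCR (Fluidigm array) of LPL mRNA vs housekeeping genes; bidirectional curve fit relative to DMSO baseline.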

Read-out in assay [7]: MicroRNA 122 (MIR122), gene 406906
In words: LTEA_HepaRG_MIR122: Life Technologies and Expression Analysis (LTEA) Assay for MicroRNA 122 (MIR122) using HepaRG (AID 2283516). Also: the transcript read is the microRNA miR-122. In a few lines: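 qRT-PCR read-out (TaqMan, Fluidigm array), normalized to three housekeeping genes; HepaRG cells dosed 48 h at 8 concentrations up to 100 uM in 0.5% DMSO, duplicate; gain or loss fitted against DMSO baseline.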

Read-out in assay [8]: matrix metalloproteinase-10 (MMP10), MMP10 (gene 4319)
The assay is described as follows: LTEA_HepaRG_MMP10: Life Technologies and Expression Analysis (LTEA) Assay for matrix metalloproteinase-10 (MMP10) using HepaRG (AID 2283517). An outline of the steps: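 Transcript levels come from Fluidigm qRT-PCR normalized to three housekeeping genes, with curves fitted bidirectionally against 0.5% DMSO. Human HepaRG cells were dosed for 48 hours at concentrations up to 100 uM.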

Read-out in assay [9]: MYC, MYC (gene 4609)
In words: LTEA_HepaRG_MYC: Life Technologies and Expression Analysis (LTEA) Assay for MYC using HepaRG (AID 2283518). An outline of the steps: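 HepaRG, ~100,000 cells/well, collagen I; 48 h plating; serum-free induction medium; 48 h dosing, duplicate, 100 uM top, half-log, 0.5% DMSO; total RNA → qRT-PCR MYC; gain/loss fit vs DMSO.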

Read-out in assay [10]: matrix metalloproteinase-3 (MMP3), MMP3 (gene 4314)
In words: LTEA_HepaRG_MMP3: Life Technologies and Expression Analysis (LTEA) Assay for matrix metalloproteinase-3 (MMP3) using HepaRG (AID 2283519). In a few lines:
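qRT-PCR read-out of MMP3 mRNA (normalised to three housekeeping genes) in HepaRG liver cells after 48 h chemical exposure; 8-point half-log series, top 100 uM, 0.5% DMSO vehicle. Bidirectional curve fitting against DMSO baseline.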

Read-out in assay [11]: Paternally Expressed 10 (PEG10), PEG10 (gene 23089)
In words: LTEA_HepaRG_PEG10: Life Technologies and Expression Analysis (LTEA) Assay for Paternally Expressed 10 (PEG10) using HepaRG (AID 2283520). An outline of the steps:
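qRT-PCR read-out: PEG10 mRNA normalised to three housekeeping genes, fitted bidirectionally against 0.5% DMSO vehicle. HepaRG cells received test chemicals for 48 h in serum-free induction medium, 8 points, top 100 uM, half-log steps.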

Read-out in assay [12]: Nuclear factor NF-kappa-B p105 subunit (Homo sapiens) (UniProt P19838)
In words: LTEA_HepaRG_NFKB1: Life Technologies and Expression Analysis (LTEA) Assay for Nuclear Factor Kappa B Subunit 1 (NFKB1) using HepaRG (AID 2283521).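 Also: differentiated human HepaRG liver cells in serum-free induction medium; TaqMan qRT-PCR transcript normalised to ACTB GAPDH and POLR2A housekeeping genes.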 In a few lines: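 HepaRG, 48 h exposure; 8-pt half-log series from 100 uM in 0.5% DMSO; duplicates. Readout: NFKB1 mRNA by qRT-PCR (Fluidigm arrays), housekeeping-normalized. Gain/loss fit vs DMSO baseline.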

Read-out in assay [13]: Protein phosphatase 2A (PPP2R4), PTPA (gene 5524)
The assay is described as follows: LTEA_HepaRG_PPP2R4: Life Technologies and Expression Analysis (LTEA) Assay for Protein phosphatase 2A (PPP2R4) using HepaRG (AID 2283522). An outline of the steps:
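HepaRG, 48 h exposure, 8-pt half-log series from 100 uM, 0.5% DMSO vehicle, duplicates. Readout: PPP2R4 mRNA, Fluidigm qRT-PCR, housekeeping-normalized. Bidirectional curve fit vs DMSO baseline.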

Read-out in assay [14]: Phosphatase and tensin (PTEN), PTEN (gene 5728)
The assay is described as follows: LTEA_HepaRG_PTEN: Life Technologies and Expression Analysis (LTEA) Assay for Phosphatase and tensin (PTEN) using HepaRG (AID 2283523). An outline of the steps:
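HepaRG, 48 h exposure, 8-pt half-log series from 100 uM top, 0.5% DMSO vehicle, duplicates. Readout: Fluidigm qRT-PCR of PTEN transcript; housekeeping normalization (ACTB, GAPDH, POLR2A). Gain or loss fitted relative to DMSO baseline.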

Read-out in assay [15]: Pyruvate Dehydrogenase Kinase 4 (PDK4), PDK4 (gene 5166)
In words: LTEA_HepaRG_PDK4: Life Technologies and Expression Analysis (LTEA) Assay for Pyruvate Dehydrogenase Kinase 4 (PDK4) using HepaRG (AID 2283525). In a few lines: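 HepaRG (human liver line), 48 h chemical exposure, 8-pt half-log CRC top 100 uM, 0.5% DMSO vehicle, duplicates. Readout: TaqMan qRT-PCR of PDK4 mRNA, housekeeping-normalized; gain/loss fit relative to DMSO baseline.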

Read-out in assay [16]: NAD(P)H dehydrogenase [quinone] 1 (NQO1), NQO1 (gene 1728)
In words: LTEA_HepaRG_NQO1: Life Technologies and Expression Analysis (LTEA) Assay for NAD(P)H dehydrogenase [quinone] 1 (NQO1) using HepaRG (AID 2283526). An outline of the steps:
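qRT-PCR read-out (Fluidigm TaqMan), normalized to three housekeeping genes, after 48 h chemical exposure of HepaRG cells. Concentrations: eight points, top 100 uM, half-log steps, 0.5% DMSO vehicle. Gain or loss of signal fitted relative to DMSO.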

Read-out in assay [17]: Nuclear factor erythroid 2-related factor 2 (Homo sapiens) (UniProt Q16236)
The assay is described as follows: LTEA_HepaRG_NFE2L2: Life Technologies and Expression Analysis (LTEA) Assay for Nuclear factor erythroid 2-related factor 2 (NFE2L2) Transcription Factor using HepaRG (AID 2283527).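 As to outcome: TaqMan qRT-PCR transcript level normalised to ACTB GAPDH and POLR2A housekeeping genes.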 In a few lines:
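HepaRG, 48 h dosing, 8-pt half-log series from 100 uM in 0.5% DMSO, duplicates. Read-out: NFE2L2 mRNA by qRT-PCR (ACTB/GAPDH/POLR2A normalization). Bidirectional curve fit vs DMSO baseline.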

Read-out in assay [18]: succinate dehydrogenase complex iron sulfur subunit B (SDHB), SDHB (gene 6390)
In words: LTEA_HepaRG_SDHB: Life Technologies and Expression Analysis (LTEA) Assay for succinate dehydrogenase complex iron sulfur subunit B (SDHB) using HepaRG (AID 2283528). An outline of the steps: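 Readout is SDHB transcript level by qRT-PCR, normalised to three housekeeping genes and fitted bidirectionally against 0.5% DMSO vehicle. Human HepaRG cells were treated for 48 h at up to 100 uM.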

Read-out in assay [19]: Signal transducer and activator of transcription 3 (Homo sapiens) (UniProt P40763)
In words: LTEA_HepaRG_STAT3: Life Technologies and Expression Analysis (LTEA) Assay for Signal transducer and activator of transcription (STAT3) using HepaRG (AID 2283529). An outline of the steps:
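HepaRG, 48 h exposure, 8-pt half-log series (top 100 uM), 0.5% DMSO vehicle, duplicates. Readout: STAT3 transcript by Fluidigm qRT-PCR, housekeeping-normalized; bidirectional fit vs DMSO baseline.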

Read-out in assay [20]: solute carrier (SLC22A1), SLC22A1 (gene 6580)
In words: LTEA_HepaRG_SLC22A1: Life Technologies and Expression Analysis (LTEA) Assay for solute carrier (SLC22A1) using HepaRG (AID 2283524). In a few lines:
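qRT-PCR readout (TaqMan, Fluidigm arrays) of SLC22A1 transcript, normalized to three housekeeping genes; bidirectional curve fit relative to 0.5% DMSO vehicle. Differentiated human HepaRG cells, 48 h chemical exposure, top concentration 100 uM, half-log steps, eight points.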

Molecules are shown by their SMILES. Activity calls are given as the source filed them. The calls were made as follows: active = hit-call score of the fitted dose curve at least 0.9, where 1 is the maximum; inactive = score below 0.9.

Nuclear factor erythroid 2-related factor 2 (Homo sapiens), sequence (Q16236 whole entry, looked up): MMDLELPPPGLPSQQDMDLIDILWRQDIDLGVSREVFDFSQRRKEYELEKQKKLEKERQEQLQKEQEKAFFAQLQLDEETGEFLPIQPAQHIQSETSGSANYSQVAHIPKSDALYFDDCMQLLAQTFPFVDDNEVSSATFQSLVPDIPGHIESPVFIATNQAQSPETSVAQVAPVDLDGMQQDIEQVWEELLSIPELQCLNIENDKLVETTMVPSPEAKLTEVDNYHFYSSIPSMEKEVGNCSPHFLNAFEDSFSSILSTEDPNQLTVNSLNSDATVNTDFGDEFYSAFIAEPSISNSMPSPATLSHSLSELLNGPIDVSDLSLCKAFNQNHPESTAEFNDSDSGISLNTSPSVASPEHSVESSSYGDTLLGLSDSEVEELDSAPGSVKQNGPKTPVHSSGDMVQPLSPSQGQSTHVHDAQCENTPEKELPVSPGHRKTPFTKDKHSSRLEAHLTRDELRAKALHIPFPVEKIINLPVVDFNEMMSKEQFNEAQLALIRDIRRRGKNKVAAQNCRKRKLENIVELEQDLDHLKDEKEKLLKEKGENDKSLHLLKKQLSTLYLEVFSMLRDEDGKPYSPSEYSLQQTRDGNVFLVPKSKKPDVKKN
Signal transducer and activator of transcription 3 (Homo sapiens), sequence (P40763 whole entry, looked up): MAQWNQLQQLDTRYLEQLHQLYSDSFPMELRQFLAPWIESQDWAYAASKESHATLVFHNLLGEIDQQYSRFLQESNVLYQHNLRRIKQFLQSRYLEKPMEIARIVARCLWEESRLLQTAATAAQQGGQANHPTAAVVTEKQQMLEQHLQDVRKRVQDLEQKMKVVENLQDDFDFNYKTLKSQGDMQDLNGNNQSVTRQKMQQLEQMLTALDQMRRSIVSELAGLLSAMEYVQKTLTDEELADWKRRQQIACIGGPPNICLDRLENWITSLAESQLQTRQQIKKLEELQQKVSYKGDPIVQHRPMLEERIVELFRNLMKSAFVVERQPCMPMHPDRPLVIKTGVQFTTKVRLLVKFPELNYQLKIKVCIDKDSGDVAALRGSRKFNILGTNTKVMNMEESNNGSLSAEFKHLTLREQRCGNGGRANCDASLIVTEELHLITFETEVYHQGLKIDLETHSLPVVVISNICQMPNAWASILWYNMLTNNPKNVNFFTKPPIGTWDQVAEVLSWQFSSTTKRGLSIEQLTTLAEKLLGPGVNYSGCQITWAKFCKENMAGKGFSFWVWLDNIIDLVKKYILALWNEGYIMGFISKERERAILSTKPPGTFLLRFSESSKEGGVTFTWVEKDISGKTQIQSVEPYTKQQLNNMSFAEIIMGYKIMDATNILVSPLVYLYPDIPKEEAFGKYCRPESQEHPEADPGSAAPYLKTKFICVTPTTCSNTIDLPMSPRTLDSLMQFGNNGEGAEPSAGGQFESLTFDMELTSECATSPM
Nuclear factor NF-kappa-B p105 subunit (Homo sapiens), sequence (P19838 whole entry, looked up): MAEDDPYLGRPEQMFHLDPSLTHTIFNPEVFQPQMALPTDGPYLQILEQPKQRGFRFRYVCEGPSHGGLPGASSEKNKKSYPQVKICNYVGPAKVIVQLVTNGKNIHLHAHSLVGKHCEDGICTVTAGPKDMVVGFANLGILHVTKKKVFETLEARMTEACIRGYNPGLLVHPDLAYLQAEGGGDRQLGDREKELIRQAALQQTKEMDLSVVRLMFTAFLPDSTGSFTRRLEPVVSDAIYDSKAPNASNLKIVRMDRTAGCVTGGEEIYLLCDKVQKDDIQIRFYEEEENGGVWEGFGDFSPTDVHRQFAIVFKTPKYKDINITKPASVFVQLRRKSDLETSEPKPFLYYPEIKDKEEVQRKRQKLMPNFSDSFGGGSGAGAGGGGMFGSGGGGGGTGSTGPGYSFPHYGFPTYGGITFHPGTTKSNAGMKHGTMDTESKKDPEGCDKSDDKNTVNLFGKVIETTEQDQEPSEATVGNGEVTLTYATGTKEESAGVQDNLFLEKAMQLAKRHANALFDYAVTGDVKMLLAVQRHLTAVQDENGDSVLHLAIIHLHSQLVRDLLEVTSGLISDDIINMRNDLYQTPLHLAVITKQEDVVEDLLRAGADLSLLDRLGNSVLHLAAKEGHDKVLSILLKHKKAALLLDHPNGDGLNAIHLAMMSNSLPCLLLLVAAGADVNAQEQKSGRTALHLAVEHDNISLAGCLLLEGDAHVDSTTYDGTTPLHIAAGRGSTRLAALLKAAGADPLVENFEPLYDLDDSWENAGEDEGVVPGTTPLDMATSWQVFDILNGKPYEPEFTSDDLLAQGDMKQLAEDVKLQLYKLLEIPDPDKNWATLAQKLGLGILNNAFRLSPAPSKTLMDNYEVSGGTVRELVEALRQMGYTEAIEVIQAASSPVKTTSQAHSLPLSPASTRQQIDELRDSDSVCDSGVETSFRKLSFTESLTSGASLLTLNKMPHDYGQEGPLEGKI

As to `Clc1nc(Cl)nc(Nc2ccccc2Cl)n1`, the compound was called inactive in [1], in [2], in assay [3], in assay [4], in assay [5] and in assay [6]. Further, the call in [7], in assay [8], in assay [9], in assay [10], in [11] and in assay [12] was inactive. Further, the outcome in assay [13], in assay [14], in assay [15], in [16], in assay [17] and in assay [18] was inactive. Further, in [19], the call was inactive.
On to `COC(=O)NC(=S)Nc1ccccc1NC(=S)NC(=O)OC`, for which the result in assay [1], in [2], in [3], in assay [4], in assay [5] and in assay [6] was inactive. The result in [7], in assay [8], in assay [9], in [10], in assay [11] and in [12] was inactive. For the same compound, the outcome in assay [13], in assay [14], in assay [20], in [15], in assay [16] and in assay [18] was inactive. For the same compound, the compound was called inactive in [19]. The AC50 (as a rule, the midpoint of the concentration-response curve, whichever way the signal moves) in assay [17] is 50 µM (active).
Consider `CCCCOCN(C(=O)CCl)c1c(CC)cccc1CC`, for which the compound was called inactive in assay [1], in [2], in [3], in [4], in assay [5] and in assay [6]. Further, the call in assay [7], in assay [8], in [9], in assay [10], in assay [11] and in assay [12] was inactive. The call in [13], in assay [14], in assay [16], in assay [17], in assay [18] and in assay [19] was inactive. Also, the AC50 in assay [15] was 50 µM (active).
With `COP(=S)(OC)SCn1nnc2ccccc2c1=O`, the outcome in [1], in [2], in [3], in assay [4], in assay [5] and in [6] was inactive. Further, the result in [7], in assay [8], in [9], in assay [10], in assay [11] and in assay [13] was inactive. Moreover, the outcome in assay [14], in assay [15], in [16], in assay [17], in assay [18] and in assay [19] was inactive.
